According to PubChem BioAssay (Tox21):
Inconclusive results are not listed. A number with no mark means an inactive call. Active and inactive are the calls of the source. Unless noted, the call rests on the fitted dose curve; in most records, active means well fitted activation curve with a large enough effect in the repeat runs; inconclusive means weak or mixed curves; inactive means no such curve, though single readings can be large or run the other way.

The molecules below were run against Peroxisome proliferator-activated receptor gamma (Homo sapiens) (UniProt P37231) (assay: qHTS assay to identify small molecule agonists of the peroxisome proliferator-activated receptor gamma (PPARg) signaling pathway (AID 743094; active means well fitted activation curve with a large enough effect in the signal ratio in the repeat runs, not every such curve was filed as active; the % refers to the signal ratio)). Conditions: HEK293H PPARg-UAS-bla, beta-lactamase FRET ratio, 17 h; series mostly up to 57 µM.
Summary of the method: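 Cells from the PPARg UAS-bla HEK293H line are plated and incubated 5 h at 37C. Compounds in DMSO are pinned in and left 17 h at 37C. LiveBLAzer B/G substrate is then added for 1 h at room temperature before fluorescence is measured.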
On the % scale 0 is the no-effect control and ±100 the full control effect.

Sequence of Peroxisome proliferator-activated receptor gamma (Homo sapiens) (P37231 whole entry, looked up): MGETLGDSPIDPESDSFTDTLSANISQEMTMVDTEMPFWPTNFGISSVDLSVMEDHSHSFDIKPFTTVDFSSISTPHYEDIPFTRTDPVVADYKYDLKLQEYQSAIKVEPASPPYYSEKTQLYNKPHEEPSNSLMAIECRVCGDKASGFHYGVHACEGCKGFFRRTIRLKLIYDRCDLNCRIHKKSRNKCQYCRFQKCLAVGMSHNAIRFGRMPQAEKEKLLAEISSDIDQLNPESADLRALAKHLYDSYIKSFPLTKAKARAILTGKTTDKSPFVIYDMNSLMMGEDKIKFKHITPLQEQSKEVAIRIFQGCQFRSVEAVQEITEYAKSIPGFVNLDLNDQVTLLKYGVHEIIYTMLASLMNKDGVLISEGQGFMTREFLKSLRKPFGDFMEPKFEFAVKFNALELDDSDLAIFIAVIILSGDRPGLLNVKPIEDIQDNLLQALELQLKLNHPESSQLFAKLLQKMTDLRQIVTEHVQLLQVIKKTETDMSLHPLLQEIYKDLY

SMILES	Potency
O=C(OCCO)c1ccccc1O	inactive
COc1ccc(CNCC(O)COc2ccc3[nH]c(=O)ccc3c2)cc1OC (stereo unspecified)	inactive
N#Cc1ccc2c(c1)N(CCCN1CCC(O)CC1)c1ccccc1S2	inactive
O=C(O)c1c(Cl)c(Cl)c(Cl)c(Cl)c1-c1c2cc(I)c(=O)c(I)c-2oc2c(I)c(O)c(I)cc12	inactive
c1ccc2c(c1)Sc1ccccc1N2CCN1CCCC1	inactive

What follows are molecules tested against Nuclear receptor subfamily 1 group I member 2 (Rattus norvegicus) (UniProt Q9R1A7) (assay: Rat pregnane X receptor (rPXR) activation by small molecules, qHTS assay (AID 1346983; further: nearly all actives have a fitted effect of over 20% in size; further: potency means the concentration at half of the fitted maximal effect)). Conditions: rPXR luciferase reporter cells, One-Glo luminescence, 24 h; max activation: active compounds read high.
Summary of the method: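 Luminescent readout (One-Glo luciferase, 30 min room temperature) followed 24 hr compound treatment at 37 C of rPXR cells plated 2,000 per well and preincubated 5hr; qHTS format with compounds delivered in DMSO.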

Sequence of Nuclear receptor subfamily 1 group I member 2 (Rattus norvegicus) (Q9R1A7 whole entry, looked up): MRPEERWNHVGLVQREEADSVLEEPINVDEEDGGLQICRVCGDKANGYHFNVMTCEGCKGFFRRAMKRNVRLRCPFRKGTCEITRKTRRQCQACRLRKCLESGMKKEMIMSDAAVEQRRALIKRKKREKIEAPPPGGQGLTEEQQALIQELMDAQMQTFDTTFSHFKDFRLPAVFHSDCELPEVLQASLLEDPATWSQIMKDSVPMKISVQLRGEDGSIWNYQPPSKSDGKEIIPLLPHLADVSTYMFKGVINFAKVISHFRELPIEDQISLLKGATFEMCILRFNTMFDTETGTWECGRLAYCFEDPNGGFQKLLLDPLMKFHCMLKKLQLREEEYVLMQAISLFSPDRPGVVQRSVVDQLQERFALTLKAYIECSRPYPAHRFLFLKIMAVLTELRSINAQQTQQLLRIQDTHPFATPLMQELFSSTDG

SMILES	max activation [%]	Potency
CC(=O)c1ccc2c(c1)N(CCCN1CCN(CCO)CC1)c1ccccc1S2	-12.2	
Cc1cc(/C=C/c2ccc3cc(N(C)C)ccc3[n+]2C)c(C)n1-c1ccccc1	-14	
CN1CCC(CN2c3ccccc3Sc3ccccc32)C1 (stereo unspecified)	-2.87	
O=C1CSC2(CCN(CCCN3c4ccccc4Sc4ccc(Cl)cc43)CC2)N1	2.22	
CN1CCCC(CN2c3ccccc3Sc3ccccc32)C1 (stereo unspecified)	-5.65	
CCN(CC)CCOc1ccc(-c2nc3cc(Cl)ccc3s2)cc1		0.794 µM (active)
O=C(CCCN1CCC(C(=O)c2ccc(F)cc2)CC1)c1ccc(F)cc1	4	
CCc1ccc2c(c1)N(CC(C)CN(C)C)c1ccccc1S2 (stereo unspecified)	1.61	
C=C1C(=C/C=C2\CCC[C@]3(C)[C@@H]([C@H](C)CCCC(C)(C)O)CC[C@@H]23)C[C@@H](O)C[C@@H]1O	0.618	
N#Cc1ccc2c(c1)N(CCCN1CCC(O)CC1)c1ccccc1S2	-1.43	
O=C(O)c1c(Cl)c(Cl)c(Cl)c(Cl)c1-c1c2cc(I)c(=O)c(I)c-2oc2c(I)c(O)c(I)cc12	-7.42	
C[C@]12C=CC(=O)N[C@@H]1CC[C@@H]1[C@@H]2CC[C@]2(C)[C@@H](C(=O)Nc3cc(C(F)(F)F)ccc3C(F)(F)F)CC[C@@H]12	-1.05	
CN(C)CCCN1c2ccccc2C(C)(C)c2ccccc21	-1.25	

The molecules below were run against Nuclear receptor subfamily 1 group I member 2 (Homo sapiens) (UniProt O75469) (assay: CYP3A4 induction through human pregnane X receptor (PXR) by small molecules, qHTS assay (AID 1346984; further: nearly all actives have a fitted effect of over 40% in size; further: potency means the concentration at half of the fitted maximal effect)). Conditions: DPX-2 HepG2 PXR, CYP3A4-luciferin luminescence, 24 h; series mostly up to 46.1 µM.
Summary of the method: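 Quantitative HTS in DPX-2 cells, i.e. HepG2 transfected with PXR response element and CYP3A4-promoter luciferase. Compounds in DMSO incubated 24hr at 37C; then P450-Glo CYP3A4 substrate, 3uM final, 3hr; One-Glo luminescence.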

SMILES	Potency
CN1CCC(CN2c3ccccc3Sc3ccccc32)C1 (stereo unspecified)	0.891 µM (active)
C=C[C@]1(C)C[C@@H](OC(=O)CSC(C)(C)CNC(=O)[C@H](N)C(C)C)[C@]2(C)[C@H](C)CC[C@]3(CCC(=O)[C@H]32)[C@@H](C)[C@@H]1O	inactive
O=C1CSC2(CCN(CCCN3c4ccccc4Sc4ccc(Cl)cc43)CC2)N1	inactive
C=C[C@]1(C)C[C@@H](OC(=O)CSCCN(CC)CC)[C@]2(C)[C@H](C)CC[C@]3(CCC(=O)[C@H]32)[C@@H](C)[C@@H]1O	inactive
CN1CCCC(CN2c3ccccc3Sc3ccccc32)C1 (stereo unspecified)	25.1 µM (active)
CCN(CC)CCOc1ccc(-c2nc3cc(Cl)ccc3s2)cc1	12.6 µM (active)
CNC(C)CCC=C(C)C (stereo unspecified)	inactive
CCCCC(=O)OCC(=O)[C@]1(O)Cc2c(O)c3c(c(O)c2[C@@H](O[C@H]2C[C@H](NC(=O)C(F)(F)F)[C@H](O)[C@H](C)O2)C1)C(=O)c1c(OC)cccc1C3=O	inactive
CCc1ccc2c(c1)N(CC(C)CN(C)C)c1ccccc1S2 (stereo unspecified)	12.6 µM (active)
C=C1C(=C/C=C2\CCC[C@]3(C)[C@@H]([C@H](C)CCCC(C)(C)O)CC[C@@H]23)C[C@@H](O)C[C@@H]1O	inactive
C[C@]12C=CC(=O)N[C@@H]1CC[C@@H]1[C@@H]2CC[C@]2(C)[C@@H](C(=O)Nc3cc(C(F)(F)F)ccc3C(F)(F)F)CC[C@@H]12	inactive
CN(C)CCCN1c2ccccc2C(C)(C)c2ccccc21	31.6 µM (active)
c1ccc2c(c1)Sc1ccccc1N2CCN1CCCC1	10 µM (active)
